# HIF activator = HIF pathway transcriptional activation; U2OS HRE-luciferase reporter, luminescence; normalized: DMSO 0%, desferrioxamine 100%; activation, % at 7.5 µM (by protocol); 300,000 tested, 0.32% active; AID 1910;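 active = mean activation of at least 10% of the iron chelator positive control signal, with at least half of replicates also reaching 10%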
# ARNT TACC3 PPI = ARNT/TACC3 interaction disruption. 390,000 tested, 0.66% active. AlphaScreen His-ARNT PAS-B/GST-TACC3 binding, luminescence; TACC3 fragment carries E629A point mutation. inhibition, % at 9.99 µM. Q9Y6A5. AID 623870;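 active = mean inhibition of replicates at least 50% and at least half of replicates each reaching 50%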
# HSF-1 act = increases HSF-1 driven luciferase reporter signal; NIH3T3-HGL HSF-1 luciferase reporter, MG132, 8 h; 100% = twice DMSO control signal; activation, % at 9 µM; 300,000 tested, 1.7% active;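 active = mean replicate activation of at least 50% with a set share of replicates each reaching 50%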
# HSF1 inh = HSF1 inhibition | NIH3T3-HGL HSE-luciferase, MG132-induced, luminescence 8 h; stronger effect = lower value | activity change, negative = inhibition, % at 7.5 µM (by protocol) | 300,000 tested, 0.77% active | AID 2098;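 active = more than half of replicate wells show activity change below -50%, luminescence cut by over half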;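 also: luciferase reports HSF-1 transcriptional activity via heat shock element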
# HSP90 inh = HSP90 refolding inhibition in rabbit reticulocyte lysate; luciferase refolding luminescence, 3 h; inhibition, % at 5.6 µM; 290,000 tested, 0.91% active;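 active = inhibition above the screen-wide mean plus 3 SD, computed separately per campaign, cut at about 16% in these data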;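 also: inhibitors lower the luminescence because luciferase stays unfolded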
# Hits are given with their value; . = inactive; / = no result shown. This is a sample that favours compounds with a hit; in the whole collection about 3.1% have one here.
SMILES,HIF activator,ARNT TACC3 PPI,HSF-1 act,HSF1 inh,HSP90 inh
O=C(Nc1ccc(NC(=O)c2ccco2)cc1)c1ccco1,.,.,.,.,.
O=S(=O)(Nc1cccc2ncccc12)c1cccs1,.,58,.,.,.
CSc1ccccc1NC(=O)C(=O)c1c[nH]c2ccccc12,.,.,62,.,.
CCCC#Cc1ccc2c(c1)O[C@H](CN(C)C(=O)NC(C)C)[C@@H](C)CN([C@@H](C)CO)S2(=O)=O,/,.,/,/,/
CSc1nsc(SCC(=O)NCc2ccc(C)cc2)n1,.,.,.,-79,.
CCC(=O)N[C@@H]1CC[C@@H](CC(=O)NCc2ccc(OC)cc2)O[C@@H]1CO,/,.,/,/,/
Cc1ccc(C)c(CNS(=O)(=O)c2ccc3c(c2)C(C)(C)C(=O)N3C)c1,12,.,.,.,.
Cc1noc(C)c1NC(=O)N(C)C[C@@H]1OCCCC[C@@H](C)Oc2ccc(NC(=O)NC3CCCCC3)cc2C(=O)N([C@H](C)CO)C[C@@H]1C,/,.,/,/,/
Cc1nc(N)sc1-c1csc(Nc2cccc(C(=O)O)c2)n1,.,52,.,.,.
CCOc1cc2c(C#N)c(N(CC)CC)nc(N)c2c(N)n1,.,.,.,.,/
O=C(COC(=O)c1ccccc1Nc1ccc(SC(F)F)cc1)NC1CC1,.,.,79,.,.
O=C(C[C@@H]1CC[C@@H](NC(=O)C2CCOCC2)[C@@H](CO)O1)Nc1ccc(-c2ccccc2)cc1,/,.,/,/,/
COc1ccc(C(=O)/C(=C/O)N=Nc2ccc(F)cc2)cc1,.,/,.,.,.
COc1ccccc1NC(=O)c1ccc(N2CC3CC(C2)c2cccc(=O)n2C3)c(NC(=O)c2ccncc2)c1 (stereo not drawn),.,.,.,-57,.
COc1ccc(C(=O)NC(=S)Nc2ccc(CN3CCCCC3)cc2)cc1Cl,.,.,59,.,.
O=C(NCCc1ccccc1)[C@H]1[C@H](CO)[C@H]2Cn3c(cccc3=O)[C@@H]1N2CC1CC1,/,.,/,/,/
O=C(C[C@H]1C[C@H]2c3cc(NC(=O)Nc4ccc(C(F)(F)F)cc4)ccc3O[C@H]2[C@H](CO)O1)NCc1ccc(Cl)cc1,/,.,/,/,/
CC(C)NC(=O)N[C@@H]1CC[C@H](CC(=O)NCc2ccc(Oc3ccccc3)cc2)O[C@H]1CO,/,46,/,/,/
CCOC(=O)c1cc2c(c(-c3cccc(-c4cccc(OC)c4)c3)n1)[C@@H](CCO)N(S(=O)C(C)(C)C)C2 (stereo partly drawn),/,54.8,/,/,/
CN1CCN(C(=O)C[C@@H]2CC[C@H]3[C@@H](COC[C@H](O)CN3S(=O)(=O)c3cccc(Cl)c3)O2)CC1,/,.,/,/,/
COc1ccc(NC(=O)Nc2ccc3c(c2)C(=O)N([C@@H](C)CO)C[C@@H](C)[C@H](CN(C)S(=O)(=O)c2ccccc2)OCCCC[C@@H](C)O3)cc1,/,.,/,/,/
CCn1c(SCC(=O)N/N=C/C=C/c2ccco2)nc2ccccc21,.,.,78,.,.
CCN(C(=O)COC(=O)c1cc(-c2ccc3cc(OC)ccc3c2)nc2ccccc12)C1CCS(=O)(=O)C1 (stereo not drawn),.,/,70.5,.,.
C[C@@H]1CN(C(=O)c2cc(COc3cccc(C(F)(F)F)c3)on2)C[C@H](C)O1,.,/,95,.,.
O=C(/C=C/c1cccc(O)c1)c1ccc(N2CCOCC2)cc1,.,.,74,.,.
SMILES,HIF activator,ARNT TACC3 PPI,HSF-1 act,HSF1 inh,HSP90 inh
CC(=O)Nc1nc(C)c(-c2csc(Nc3cccc(C(C)=O)c3)n2)s1,.,.,.,.,.
COc1ccccc1Nc1nc(C)cc(C)c1C(N)=O,.,/,.,.,.
COc1ccc(N=N/C(=C\O)C(=O)c2cccs2)cc1,.,.,67,.,.
C[C@H]1CN([C@@H](C)CO)C(=O)c2cc(C3=CCCC3)cnc2O[C@H]1CN(C)C(=O)c1ccccc1,/,.,/,/,/
Cc1ccsc1/C=N/Nc1nc2ccccc2[nH]1,.,.,803,.,.
CCS(=O)(=O)N1CCCCN2[C@H](CO)[C@H](c3ccc(C4=CCCC4)cc3)[C@H]2C1,/,.,/,/,/
Cc1ccc(C)c(N2CCN(C(=O)c3cc(S(=O)(=O)N4CCCC4)cn3C)CC2)c1,.,.,.,-68.2,.
OC1CCN(Cc2cccc(Oc3ccccc3)c2)CC1,.,.,.,-51,.
C/C(CC(=O)Nc1ccccc1C(F)(F)F)=N\NC(=O)c1cnccn1,.,/,.,-84,/
C[C@@H]1CN([C@H](C)CO)C(=O)c2cc(NS(C)(=O)=O)ccc2O[C@@H]1CN(C)S(=O)(=O)c1cccs1,/,.,/,/,/
O=C(NCCc1ccc(O)c(O)c1)C1COc2ccccc2O1 (stereo not drawn),.,/,121,.,.
O=C([C@H]1[C@H](CO)[C@H]2Cn3c(ccc(-c4ccccc4)c3=O)[C@@H]1N2)N1CCCCC1,/,.,/,/,/
O=C(O)Cc1cccc(=O)c(O)c1C(=O)O,/,93,/,/,/
CO[C@H]1CN(C)C(=O)c2cc(NC(=O)C3CC3)ccc2OC[C@@H](C)N(C(=O)c2cccnc2)C[C@@H]1C,/,.,/,/,/
Cc1ccc(S(=O)(=O)N2CCN(C(=O)CSc3ccc(Cl)cc3)CC2)cc1,.,.,75,.,.
O=C1c2ccccc2C(=O)N1CCSc1nncs1,.,.,.,.,.
COc1ccc(S(=O)(=O)Nc2ccc3c(c2)C(=O)N(C)C[C@H](OC)[C@@H](C)CN[C@@H](C)CO3)cc1,/,.,/,/,/
CCn1c(SCCOc2ccc(Cl)cc2)nnc1-c1cccs1,.,.,61,.,.
O=C(C[C@@H]1C[C@H]2c3cc(NS(=O)(=O)c4ccc(F)cc4)ccc3O[C@H]2[C@H](CO)O1)NCC1CC1,/,.,/,/,/
Cc1ccc(S(=O)(=O)CCC(=O)OC(C)C(=O)Nc2ccc(N3CCOCC3)cc2)cc1 (stereo not drawn),/,.,/,/,/
COc1ccc(-n2nc(C(=O)NCC(=O)NCc3ccccc3OC)c3ccccc3c2=O)c(OC)c1,.,.,.,-60,.
Cc1nc(NC(=O)c2ccc(Cl)cc2)sc1-c1csc(Nc2cccc(F)c2)n1,.,/,.,.,69
C[C@H](CO)N1C[C@H](C)[C@H](CN(C)C(=O)c2ccccc2)Oc2ncc(C3=CCCCC3)cc2C1=O,/,.,/,/,/
O=C1C=C(O)c2[nH]c(=O)ccc2C1=O,/,36,/,/,/
O=C(NC1=NCCS1)c1cccc(Br)c1,.,.,.,.,/
SMILES,HIF activator,ARNT TACC3 PPI,HSF-1 act,HSF1 inh,HSP90 inh
COc1ccc(CN(C)C[C@H]2OCCCC[C@@H](C)Oc3ccc(NS(=O)(=O)c4cn(C)cn4)cc3C(=O)N([C@@H](C)CO)C[C@H]2C)cc1,/,.,/,/,/
CNC(=O)C[C@H]1CC[C@H]2[C@@H](COC[C@H](O)CN2C(=O)Nc2ccc3c(c2)OCO3)O1,/,.,/,/,/
COc1cc(OC)c2c(-c3ccccc3)cc(=O)oc2c1C(CCN1CCOCC1)c1ccc(N(C)C)cc1 (stereo not drawn),/,.,/,/,/
Cc1nc(NC(=O)c2csc3ccccc23)sc1C,.,.,61,.,.
CO[C@H]1CN(C)C(=O)c2ccc(NS(=O)(=O)c3ccccc3)cc2OC[C@@H](C)NC[C@H]1C,/,.,/,/,/
Cc1cc(C)cc(C(=O)Nc2cccnc2Cl)c1,.,.,.,.,.
COc1ccc(NC(=O)C/C(C)=N/NC(=O)c2cccs2)c([N+](=O)[O-])c1,.,.,70,.,.
Cc1ccc2nc(Cl)c(/C=N/Nc3nc(C)cc(C)n3)c(=O)n2c1,.,46,.,.,.
